From PubChem BioAssay
Most compounds without a hit are left out; they make up all but 18% or so of the library.
TDP1 cell CPT = qHTS for Inhibitors of human tyrosyl-DNA phosphodiesterase 1 (TDP1): qHTS in cells in presence of CPT | chicken DT40 Tdp1-/-;hTDP1 cells + 20 nM CPT, ATP luminescence, 48 h | Potency, µM (doses to about 46.2 µM), without a hit: at the highest dose activity change, negative = growth inhibition, usual class: inhibitors | 420,000 tested, 12% active | AID 686979, 2013; further: potency means the concentration at half of the fitted maximal effect; on the % scale 0 is the no-effect control and ±100 the full control effect; nearly all actives have a fitted effect of over 55% in size
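Cell growth measured by CellTiter-Glo luminescence after a minimum 48 h, 37 C compound exposure with 20 nM CPT in Tdp1-knockout DT40 cells stably expressing hTDP1, seeded 400/well; qHTS titration format.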
TDP1 cell noCPT = qHTS for Inhibitors of human tyrosyl-DNA phosphodiesterase 1 (TDP1): qHTS in cells in absence of CPT. DT40 Tdp1-/- hTDP1 cells, no CPT, ATP luminescence, 48 h. 420,000 tested, 15% active. Potency, µM (top dose mostly 46.2 µM), inactives show top-dose activity change, negative = growth inhibition, usual class: inhibitors; further: potency means the concentration at half of the fitted maximal effect; on the % scale 0 is the no-effect control and ±100 the full control effect; nearly all actives have a fitted effect of over 55% in size
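Luminescent ATP content (CellTiter-Glo) served as the growth readout. Knockout chicken DT40 cells expressing human TDP1 were exposed to compounds without camptothecin for a minimum 48 hr at 37 °C.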
TGFb SMAD3 inh = qHTS for Inhibitors of TGF-b. AID 588855, 2011. 410,000 tested, 1.2% active. HepG2 CAGA-GFP TGF-b/SMAD3 reporter, GFP fluorescence, 18 h; TGF-beta stimulated, 500 pg/mL final. Potency, µM (series often up to 46.1 µM), for inactives: at the top dose activity, negative = inhibition, usual class: inhibitors; further: potency means the concentration at half of the fitted maximal effect; on the % scale 0 is the no-effect control and ±100 the full control effect; nearly all actives have a fitted effect of over 65% in size
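First, reporter cells (HEPG2 CAGA-GFP) rested 2 h at 37 degrees C. Next, compounds were pinned in and TGF-beta added to 500 pg/mL final. After 18 h, GFP was imaged per cell and summed per well.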
TDP1 inh = qHTS Assay for Inhibitors of Tyrosyl-DNA Phosphodiesterase (TDP1); Tyrosyl-DNA phosphodiesterase 1 (Homo sapiens), Q9NUW8; recombinant TDP1, AlphaScreen DNA substrate cleavage; Potency, µM (highest dose often 130 µM), for the others: at the highest dose activity change, negative = inhibition, usual class: inhibitors; 350,000 tested, 0.28% active; AID 485290, 2010; further: potency means the concentration at half of the fitted maximal effect; on the % scale 0 is the no-effect control and ±100 the full control effect; nearly all actives have a fitted effect of over 40% in size
Target sequence (Q9NUW8 whole entry, looked up): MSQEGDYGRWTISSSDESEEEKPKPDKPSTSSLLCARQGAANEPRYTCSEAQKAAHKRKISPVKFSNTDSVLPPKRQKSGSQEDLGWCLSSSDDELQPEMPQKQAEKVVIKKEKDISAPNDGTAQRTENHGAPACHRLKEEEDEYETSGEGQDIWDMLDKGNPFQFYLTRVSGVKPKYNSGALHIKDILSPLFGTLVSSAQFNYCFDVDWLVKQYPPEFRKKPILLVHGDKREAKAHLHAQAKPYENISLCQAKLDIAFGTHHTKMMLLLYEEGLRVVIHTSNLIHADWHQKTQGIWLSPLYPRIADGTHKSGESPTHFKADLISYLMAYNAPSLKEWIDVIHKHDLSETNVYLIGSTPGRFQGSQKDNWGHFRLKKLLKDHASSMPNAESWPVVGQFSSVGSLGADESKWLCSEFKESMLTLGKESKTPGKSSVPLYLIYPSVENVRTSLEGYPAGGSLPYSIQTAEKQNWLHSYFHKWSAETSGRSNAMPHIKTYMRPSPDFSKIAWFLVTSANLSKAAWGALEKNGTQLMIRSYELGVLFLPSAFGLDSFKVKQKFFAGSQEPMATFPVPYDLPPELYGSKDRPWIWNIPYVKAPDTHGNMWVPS
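Recombinant E. coli-expressed Tdp1 (1 nM) preincubated with compound 15 min at RT, then 5'-biotin/3'-phosphotyrosine-FITC DNA substrate (15 nM) added for 5 min. AlphaScreen beads (10 ug/ml) added, 10 min RT; tyrosine-FITC cleavage read as signal loss.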
IL1B secr inh = qHTS for Inhibitors of Inflammasome Signaling: IL-1-beta AlphaLISA Primary Screen; THP-1 LPS/ATP IL-1B secretion, AlphaLISA, 16 h; hits give low values; activity change, % at 57.5 µM; 360,000 tested, 4.7% active; AID 743279, 2014; in the data active means activity change below about -50%; inconclusive means mostly about -30% to -49%; further: on the % scale 0 is the no-effect control and ±100 the full control effect
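Secreted IL-1B measured by AlphaLISA bead assay after 16 h compound exposure of THP-1 cells; compounds (final up to 57.5 uM) added 1 h before LPS (250 ng/mL) and ATP (1.25 mM) stimulation; lower signal means less secretion.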
HepG2 viability = qHTS for Inhibitors of TGF-b: Cytotox Counterscreen; HepG2 CAGA-GFP viability, ATP luminescence, 18 h; Potency, µM (series often up to 46.1 µM), inactives show top-dose activity change, negative = cytotoxicity, usual class: cytotoxic; 410,000 tested, 0.76% active; further: potency means the concentration at half of the fitted maximal effect
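HepG2 CAGA-GFP cells (1000/well, DMEM with 1% FBS) received compound, then TGF-beta at 500 pg/mL final, and were incubated 18 hours at 37 degrees C. Viability was read by CellTiter-Glo luminescence. Media-only wells were set as complete cell-killing and DMSO as no toxicity.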
An asterisk follows results filed as active; ? = inconclusive; · = no result given; ! = repeats disagree; [ ] = remark or other dose. Unless noted, the call rests on the fitted dose curve; in most records, active means well fitted curve in the direction sought with a large enough effect; inconclusive means small, poorly fitted or top-dose-only effect, or another doubt; inactive means no such curve, though single readings can be large; an effect the other way counts as inactive or inconclusive.

SMILES	TDP1 cell CPT	TDP1 cell noCPT	TGFb SMAD3 inh	TDP1 inh	IL1B secr inh	HepG2 viability
COc1cc([N+](=O)[O-])ccc1NC(=O)N1CCN(c2cc(-c3noc(C)n3)ccc2C)CC1	-23%	?	-12%	8%	·	-10%
Cc1ccc(Cl)cc1N(Cc1ccc(C(=O)NCc2cccnc2)cc1)S(=O)(=O)c1ccccc1	5%	1%	0%	11%	1	-26%
Cc1occc1C(=O)n1cnc2ccccc21	·	·	·	5%	·	·
Cc1ccc(-c2cc(C(=O)N/N=C/c3c[nH]c4ccccc34)n[nH]2)o1	?	?	36%	8%	-23	-8%
C=CCn1c(=N)n(CC(=O)c2ccc(Br)cc2)c2ccccc21	?	?	?	·	-83*	-39%
COc1ccc(/C=C/c2nc(C#N)c(NCCc3ccccc3)o2)cc1OC	?	?	?	5%	·	-23%
CO[C@H]1C[C@@H]2CC[C@@H](C)[C@@](O)(O2)C(=O)C(=O)N2CCCC[C@H]2C(=O)O[C@H]([C@H](C)C[C@@H]2CC[C@@H](OC(=O)C(C)(CO)CO)[C@H](OC)C2)CC(=O)[C@H](C)/C=C(\C)[C@@H](O)[C@@H](OC)C(=O)[C@H](C)C[C@H](C)/C=C/C=C/C=C/1C	-20%	-29%	·	·	·	·
COc1ccc(OCC(=O)NNC(=S)NC(=O)c2ccc(Br)o2)cc1	?	?	4%	7%	19	-17%
CC(=O)N(C(C)=O)N1C(=O)c2cccc3c(N4CCOCC4)ccc(c23)C1=O	-14%	?	0%	2%	19	-1%
OCCN1CCN(c2nc(-c3ccccc3)c3cc(Br)ccc3n2)CC1	?	9.2µM*	?	·	-79*	-91%
Cc1cc(C)n(CCc2nc(-c3cccs3)cs2)n1	?	?	-24%	1%[56.1 µM]	8	-29%
O=C(CSc1nc(=O)n(CCN2CCOCC2)c2c1CCC2)Nc1ccc(Cl)c(Cl)c1	-25%	?	?	0%	·	-2%
COc1cc(OC)c(C(=O)NC23CC4CC(CC(C4)C2)C3)cc1OC	?	18µM*	-13%	5%	3	-11%
CCOC(=O)C1=CC[C@@H](c2cccc(C)c2)N(S(=O)(=O)c2ccc(C)cc2)[C@H]1C(=O)OCC	15µM*	16µM*	-12%	-1%	0	1%
CCCCNCCCOc1cccc(Cl)c1Cl	15µM*	?	?	2%	-64*	-39%
COc1ccc([N+](=O)[O-])cc1N(CC(O)CN(C)C)S(=O)(=O)c1ccc(C)cc1 (configuration not stated)	-1%	-10%	2%	0%	4	-3%
O=C(COc1nsnc1N1CCOCC1)Nc1ccc(Cl)cc1	?	15µM*	-11%	0%	27	-23%
CCOC(=O)c1c(C)[nH]c(C)c1S(=O)(=O)N(C)CC(=O)Nc1ccc(C)cc1Br	?	?	-29%	5%	·	-31%
CCCN1C(=O)c2ccccc2NC1c1ccc(Cl)c(Cl)c1 (configuration not stated)	?	?	1%	·	-1	-2%
COc1ccc(C(C(=O)NCc2ccccc2)N(C(=O)Cn2nnc3ccccc32)c2ccc(F)cc2)cc1 (configuration not stated)	?	15µM*	-13%	2%	·	-7%
COc1cc(/C=C/C(=O)Nc2ccc(C)cc2)cc(OC)c1OC	?	16µM*	?	2%	15	-19%
O=C(CN1CCN(S(=O)(=O)N2CCCCC2)CC1)Nc1ccc(Cl)c(Cl)c1	?	23µM*	?	·	-77*	-33%
CCOC(=O)c1c(C)[nH]c(CCC(=O)Nc2ccc(Cl)cc2C)c1C	-41%	?	0%	3%	·	2%
COc1ccc(OC)c2sc(N3CCN(C(=O)CCS(=O)(=O)c4ccc(F)cc4)CC3)nc12	18µM*	21µM*	-10%	0%	·	-20%
CS(=O)(=O)c1ccccc1C(=O)Nc1ccc(-c2nc3ccccc3o2)cc1	?	23µM*	-19%	0%	31	-2%
SMILES	TDP1 cell CPT	TDP1 cell noCPT	TGFb SMAD3 inh	TDP1 inh	IL1B secr inh	HepG2 viability
N#Cc1ccccc1NC(=O)COC(=O)/C=C/c1cn(-c2ccccc2)nc1-c1ccc(Cl)cc1	?	?	8%	-5%	46	10%
C[C@H]1Cn2cnc(C(=O)NCc3ccc(CNC(=O)OC(C)(C)C)cc3)c2C(=O)N1	-30%	?	2%	·	-8	-1%
CC1CCCCC1NC(=O)c1cccc(NC2=NC3CS(=O)(=O)CC3S2)c1 (configuration not stated)	2%	-7%	0%	·	-9	-1%
CCOC(=O)c1c(-c2ccccc2)csc1NC(=O)CSc1ccccc1	-20%	?	8%	5%	3	9%
O=C(COc1ccccc1)Nc1cccc2nsnc12	8%	-28%	0%	2%	5	-5%
CC(NC(=O)Cc1cc(F)cc(F)c1)C(=O)NC(C(=O)OC(C)(C)C)c1ccccc1 (configuration not stated)	·	·	·	5%	·	·
Cc1nnc(-c2cccc(C(F)(F)F)c2)nc1N1CCOCC1	5%	15µM*	0%	-3%	-3	0%
COc1ccc(CNC(=O)Cc2ccc(NC(=O)C3=C(C)OCCS3)cc2)cc1	2.3µM*	2.1µM*	16%	·	49	20%
O=C(COc1ccc2ccccc2c1)N[C@@H](C(=O)O)c1ccc(O)cc1	6%	5%	6%	·	7	0%
